# Most compounds without a hit are left out; they make up all but 9.4% or so of the library.
# Pf growth 96h – inhibits malaria parasite growth, 96 h. AID 504834. Potency, µM (series often up to 28.7 µM), for inactives: at the top dose activity change, negative = inhibition, most hits filed as inhibitors. actives 6.9% (n = 320,000). P. falciparum luciferase reporter growth, 96 h; note: % is set by controls: 0 for no effect and ±100 for the full control effect
#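 P. falciparum expressing integrated firefly luciferase grown in erythrocytes (2% hematocrit, 0.05% parasitemia final) with compounds for 96 hours at 37 C, 5% CO2. Growth inhibition read as loss of luminescence after adding luciferase detection reagent.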
# Pf growth 48h – inhibits P. falciparum growth in the first generation, 48 h; AID 504832; Potency, µM (highest dose often 28.7 µM), inactives show at the top dose activity change, negative = inhibition, actives largely listed as inhibitors; P. falciparum luciferase growth in erythrocytes, 48 h; actives 5.9% (n = 310,000); note: % is set by controls: 0 for no effect and ±100 for the full control effect
#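 First compound was added to culture medium, then infected red cells at 0.1% parasitemia and 2% hematocrit (final). After incubation at 37 C under 5% CO2, luciferase detection reagent was dispensed and light output recorded.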
# AMA1 RON2 block – inhibitors of Plasmodium falciparum AMA1-RON2 interaction | AlphaScreen AMA1-biotinylated RON2 peptide binding | Potency, µM (series often up to 58.2 µM), without a hit: at the highest dose activity change, negative = inhibition, actives largely listed as inhibitors | actives 0.2% (n = 360,000) | AID 720542;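 note: 0% = vehicle wells and -100% = peptide control; nearly all actives have a fitted effect of over 45% in size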
#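 AMA1 (3D7) with his tag at 25 nM final met compounds first, then biotinylated RON2 peptide at 25 nM; detection used donor plus acceptor beads, 10 µg/mL apiece, read by AlphaScreen after 30 min at room temperature.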
# SARS PLP yeast – inhibitors of SARS-CoV papain-like protease in yeast | Potency, µM (doses to about 32.9 µM), for the others: at the highest dose activity, positive = growth rescue, hits mostly activators | S. cerevisiae expressing SARS-CoV PLpro, growth rescue | actives 0.19% (n = 330,000); calls by dose curve; note: 0% is about no effect; nearly all actives have a fitted effect of over 55% in size
# * = called active by the depositor; ? = inconclusive; . = no result shown; [ ] = dose if it differs, or a comment. Unless noted, calls come from the whole dose curve; as a rule, active = well fitted curve in the direction sought with a large enough effect; inconclusive = small, poorly fitted or top-dose-only effect, or another doubt; inactive = no such curve, though single readings can be large; an effect the other way counts as inactive or inconclusive. Potency is the fitted concentration of half-maximal effect.
SMILES,Pf growth 96h,Pf growth 48h,AMA1 RON2 block,SARS PLP yeast
CC1(C)OC(=O)N(CC(=O)Nc2cccc(C(F)(F)F)c2)C1(C)O (stereo not given),-2%,5%,3%,-5%
CC(=O)c1c(O)cc(C)n(Nc2nc(C)cc(C)n2)c1=O,?,12µM*,17%,3%
CCN1CCN(c2cc(C)c3cc(NC(=S)NCCCN4CCc5ccccc5C4)ccc3n2)CC1,?,7.4µM*,-11%,3%
CCCCN(CCCC)C(=O)C[n+]1cccc(/C=N/O)c1,18%,?,1%,1%
CCn1nc(C)c(/C=N/NC(=O)c2ccc3c(c2)c(C)c(C)n3Cc2ccccc2)c1C,12µM*,.,-9%,-1%
Cc1cccc(N2C(=O)N3[C@@H]4c5ccccc5OC[C@@H]4[C@@H](c4ccccc4)[C@]3(C)C2=O)c1,12µM*,?,-11%,-19%
Cc1cccc(NC(=O)CSc2nc3ccccc3nc2N2CC(C)OC(C)C2)c1 (stereo not given),9.3µM*,?,18%,-4%
COc1ccc(-c2c([C@H]3[C@H]4C=CC[C@@H](C)[C@@H]4C(=O)N3Cc3ccccc3)ccc3ccccc23)cc1,9.3µM*,7.4µM*,-18%,4%
c1ccc2c[n+](CCCCCCCCCC[n+]3ccc4ccccc4c3)ccc2c1,.,.,-9%,.
CCCCC[C@]12Cc3cc(OC)c(OC)cc3C(O1)c1c(cc(C)n(-c3ccccc3)c1=O)O2,36%[5.75 µM],?,.,9%[6.58 µM]
CCC1NC(C(=O)O)Cc2c1[nH]c1ccccc21 (stereo not given),15%,-21%,11%,0%
Cc1ccc(-c2nnc(SCC(=O)N3CCCC3)o2)cc1,3%,29%,3%,6%
O=C(CCCC(=O)OCC(=O)c1ccc(Cl)cc1)NC1CCCCC1,12µM*,23%,0%,-1%
C/C(=N\NC(=O)C1CC1)c1ccc(C)c(C)c1,-26%,?,100%,-2%
COc1cc(C2C=C(C34CC5CC(CC(C5)C3)C4)NC(=S)N2)cc(OC)c1OC (stereo not given),1µM*,.,48%,12%
Cc1ccc(OCC(=O)N2CCN(c3nnc(-c4ccc(C)cc4)c4ccccc34)CC2)cc1,2.9µM*,.,-21%,0%
COCCOC(=O)c1c(NC(=O)CN2CCCc3ccccc32)sc(C(N)=O)c1C,10µM*,?,11%,24%
CCn1c(=O)c2cc(C(=O)Nc3cc(C)on3)sc2c2ccccc21,?,.,13%,3%
COC(=O)c1scc(C)c1N/N=C(\C)c1ccc(F)cc1F,2.1µM*,.,3%,-9%
Cc1cc(/C=C2\SC(=S)NC2=O)c(C)n1-c1ccc(O)cc1,410%,9.3µM*,46%,-5%
COc1ccc2c(C(=O)c3ccc(C)cc3)n(CCCC(N)=O)[n+]([O-])c2c1,20%,?,0%,1%
O=C(CNC(=O)c1cccs1)OCc1ccc(Br)cc1,-5%,24%,-8%,?
Cc1ccccc1NS(=O)(=O)c1ccc(-c2ccc(=O)[nH]n2)o1,13µM*,2%,5%,3%
CCOCc1c(C(=O)Nc2ccccc2N2CCN(C)CC2)oc2ccccc12,13µM*,?,-30%,-8%
O=C(N/N=C/c1c(O)n(CCc2ccc(F)cc2)c(=O)[nH]c1=O)c1ccccc1,?,81%,95%,2%
SMILES,Pf growth 96h,Pf growth 48h,AMA1 RON2 block,SARS PLP yeast
COC(=O)c1[nH]c2ccc(Br)cc2c1NC(=O)CN1CCN(C2CCCCC2)CC1,2.6µM*,?,-4%,-1%
Cc1ccc2c(c1)C(=O)CC(O)(C(F)F)O2 (stereo not given),3%,0%,12%,5%
O=C(CCC1CCCN(Cc2ccncc2)C1)NCc1ccc(F)c(F)c1 (stereo not given),?,-12%,-3%,1%
Cc1cc(NC(=O)CSCCO)no1,17%,-13%,2%,0%
Cc1ccc(NC(=O)c2cc(NC(=O)c3ccco3)ccc2N2CCCCC2)cc1,-29%,6.6µM*,0%,-4%
O=c1[nH]c(C2CCN(S(=O)(=O)c3ccc(S(=O)(=O)NC4CC4)cc3)CC2)nc2c1nnn2Cc1cccc(F)c1,?,9.3µM*,3%,0%
O=C1N/C(=N/NC(=O)c2cccc3ccccc23)S/C1=C\c1ccccc1OCc1ccccc1,?,0%,47%,17%
CC(C)c1cc(Nc2cccc(O)c2)cc(C(C)C)c1O,12µM*,?,.,-4%
CCN(CC)S(=O)(=O)c1ccc(OC)c(NC(=O)CSc2ccccc2)c1,?,-16%,-1%,3%
Cc1cc(C(=O)Nc2ccccc2[N+](=O)[O-])cs1,58%,-6%,-15%,1%
C=Cn1ccnc1P(=S)(c1ccc2c(c1)c1ccccc1n2CC)c1nccn1C=C,1%,2.9µM*,-19%,11%
Cc1ccc(NC(=O)c2sc3ncn(CC(=O)N4CCOCC4)c(=O)c3c2C)c(Br)c1,12µM*,18%,-3%,-1%
COc1ccc(C2C(C(=O)Nc3cccc(C)n3)c3ccccc3C(=O)N2C)cc1 (stereo not given),3.7µM*,?,-13%,-22%
COc1ccc(Cn2c(C3CC3)nc3ccc(NC(=O)c4ccco4)cc3c2=O)cc1,2.1µM*,2.9µM*,4%,6%
O=C1NCCN1CCNS(=O)(=O)c1ccccc1[N+](=O)[O-],?,40%,11%,1%
CC(C)(C)CN1C(N)=NC[C@H]1Cc1ccc(O)cc1,4.7µM*,?,3%,0%
CCC(C)[C@@H](N)C(=O)N/N=C/c1ccc2ncccc2c1 (stereo not given in full),12µM*,?,45%,1%
Cc1cc(C)c(NC(=O)C2CCCN2CCC(C)C)c(C)c1 (stereo not given),?,?,-5%,9%
O=C(C1CCN(c2nnc(N3CCCC3=O)s2)CC1)N1CCN(Cc2ccc3c(c2)OCO3)CC1,?,?,-5%,1%
Cc1cccn2c(=O)c(/C=C(\C#N)C(=O)NC3CCS(=O)(=O)C3)c(N3CCC(C(N)=O)CC3)nc12 (stereo not given),-1%,-23%,-10%,16%
O=C(Nc1cnc2ccccc2c1)c1cccc(-n2cnnn2)c1,-1%[5.75 µM],0.12µM*,-7%,0%
COc1ccc(S(=O)(=O)N2CCc3ccccc32)cc1C(=O)OCC(=O)c1c(N)n(C)c(=O)n(C)c1=O,-15%,4.1µM*,10%,-1%
CCN1CCN(C(CNS(=O)(=O)c2ccccc2)c2cccnc2)CC1 (stereo not given),29%,6%,7%,-1%
CCOCCOC(=O)C1=C(C)NC(=O)NC1c1cc2c(cc1Br)OCO2 (stereo not given),?,-27%,-4%,-13%
Cc1cccc(OCC(=O)NCC(c2ccco2)N2CCCC2)c1 (stereo not given),?,?,8%,0%

# Bioassay records deposited in PubChem by National Center for Advancing Translational Sciences (NCATS).
